Data from PubChem BioAssay (NCI).
This is part of a sample that, as a whole, favours compounds with a hit. Of some 83,000 tested, about 20% had one in any assay.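 Assay: single dose, 48 h. Readout: percent growth (0 = no net growth; negative = cell death). Active: <10.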 Activity calls are given as the source filed them.

How the values were obtained:
Assay in all cases: NCI-60 one-dose screen, 48 h (100 = growth as untreated, 0 = no growth, -100 = all killed)
Settings in all cases: 10 µM unless noted
[1] = tested on: NCI-H23 lung
[2] = tested on: NCI-H226 lung
[3] = tested on: NCI-H322M lung
[4] = tested on: HOP-62 NSCLC
[5] = tested on: NCI-H460 lung
[6] = tested on: HOP-92 NSCLC
[7] = tested on: NCI-H522 lung
[8] = tested on: A549/ATCC NSCLC
[9] = tested on: 786-0 renal
[10] = tested on: COLO 205 colon

Measured: growth

CCC1S/C(=N\N=C(/C)c2ccc[nH]2)N(c2ccccc2)C1=O (stereo not given)
inactive: [1] 98.8% | [2] 132% | [3] 90.8% | [4] 108% | [5] 104% | [6] 70.5% | [7] 27.2% | [8] 82.6% | [9] 117% | [10] 127%

O=C(Nc1cccc(-c2cccc(F)c2)c1)C1CCN(Cc2cccc3cccnc23)CC1
inactive: [1] 69.2% | [2] 71.5% | [3] 78.2% | [4] 63.8% | [5] 37% | [6] 44.2% | [7] 47.3% | [8] 71.9% | [9] 47.5%
active: [10] -81%

CO[C@@]12C=C[C@@]34CCC(=O)N3c3ccccc3[C@@H](O1)C4C2
inactive: [1] 99.9% | [2] 96.8% | [3] 99.8% | [4] 97.7% | [5] 104% | [6] 93% | [7] 92.7% | [8] 98.4% | [9] 101% | [10] 105%

CC(=O)c1cc2c(N)c(C(=O)Nc3ccccn3)sc2nc1C
inactive: [1] 87.3% | [2] 86.8% | [3] 73.6% | [4] 88.3% | [5] 45.6% | [6] 75.2% | [7] 77% | [8] 48.7% | [9] 88.2% | [10] 40.6%

COc1ccc(/C=C(/C(=O)N2CCN(Cc3ccccc3)CC2)c2cc(OC)c(OC)c(OC)c2)cc1O
inactive: [1] 81% | [2] 81.7% | [3] 91.2% | [4] 74.2% | [5] 58.4% | [6] 44.3% | [7] 44.8% | [8] 68% | [9] 87.6% | [10] 110%

COc1cc2c(cc1OCCCOc1cc3c(cc1OC)C(=O)N1CC(F)(F)C[C@H]1C=N3)N=C[C@@H]1CC(F)(F)CN1C2=O
active: [1] 5.01% | [2] -20.1% | [5] 7.32% | [6] -35.4% | [7] -26.4% | [9] -22.8% | [10] 3.85%
inactive: [3] 29% | [4] 11.1% | [8] 36.1%

CCn1cc(C(=O)O)c(=O)c2cc(F)c(N3CCN(CC(=O)Nc4ccc(/C(C)=N/OC)cc4)CC3)cc21
inactive: [1] 90.6% | [2] 97.9% | [3] 80.2% | [4] 88.8% | [5] 104% | [6] 84.8% | [7] 84.8% | [8] 95.8% | [9] 91.7% | [10] 102%

Cc1[nH]c2ncnc(Oc3ccc(NC(=O)Nc4ccc(Cl)c(C(F)(F)F)c4)cc3)c2c1C
inactive: [1] 56.7% | [2] 75.1% | [3] 69.6% | [4] 59.3% | [5] 36.1% | [6] 91.9% | [7] 25.3% | [8] 45.3% | [9] 84% | [10] 60.3%

Nc1c(C(=O)Nc2ccccn2)sc2nc3c(cc12)CCCCC3
active: [5] 6.46% | [7] 2.61% | [10] 6.18%
inactive: [1] 29.9% | [2] 77% | [3] 52.6% | [4] 40.2% | [6] 67.5% | [8] 20.9% | [9] 27.6%

C=C(C)[C@@H]1CC[C@]2(C(=O)O)CC[C@]3(C)[C@H](CC[C@@H]4[C@@]5(C)C[C@@H](CC#Cc6ccccc6C)C(=O)C(C)(C)[C@@H]5CC[C@]43C)[C@@H]12
inactive: [1] 18.2% | [2] 23.7% | [3] 36.4% | [4] 32.5% | [5] 16% | [6] 38.1% | [8] 26.7% | [9] 34.4%
active: [7] -4.68% | [10] -7.56%

O=C(O)C(C(=O)O)c1cccc2ccccc12
inactive: [1] 99.9% | [2] 102% | [3] 101% | [4] 92.7% | [5] 104% | [6] 94.5% | [7] 88.9% | [8] 94.4% | [9] 95.4% | [10] 110%

C/C(=C\c1cnc(C)s1)[C@@H]1C[C@@H]2O[C@@H]2CCC[C@H](C)[C@H](O)[C@@H](C)C(=O)C(C)(C)[C@@H](O)CC(=O)O1
active: [7] -2.17% | [10] -8.64%
inactive: [1] 31.7% | [2] 85.3% | [3] 25.7% | [4] 26.5% | [5] 14.9% | [6] 52.6% | [8] 42.3% | [9] 43.6%

COc1ccc([C@H]2[C@@H](F)C(=O)N2c2cc(OC)c(OC)c(OC)c2)cc1F
inactive: [1] 21.3% | [2] 59% | [3] 46.4% | [4] 31.8% | [6] 32.3% | [8] 15.3% | [9] 22.9%
active: [5] 7.06% | [7] -8.46% | [10] -68%

C#C[C@@]1(O)[C@@H](CO)O[C@@H](n2cc(Cl)c3c(N)ncnc32)[C@@H]1O
active: [1] 0.604% | [2] 1.13% | [3] -3.01% | [4] -4.82% | [5] -19.1% | [6] -27.1% | [7] -29% | [8] -31.1% | [9] -58.8% | [10] -39.4%

COc1ccc(NC(=O)Nc2ccc(Nc3nc(C)cc(Nc4ccc(C)cc4)n3)cc2)cc1
active: [1] -57.2% | [2] -71.4% | [3] -74.7% | [4] -94.1% | [5] -74.2% | [6] -54.1% | [7] -74.8% | [8] -83% | [9] -93.8% | [10] -78.7%

COc1ccc(C2N(c3cc(OC)c(OC)c(OC)c3)C(=O)C2(F)F)cc1F (stereo not given)
inactive: [1] 37.9% | [2] 75.5% | [3] 91.2% | [4] 38.4% | [5] 27.2% | [6] 60.8% | [7] 17.5% | [8] 48.6% | [9] 75.3% | [10] 16.3%

COc1ccc2nc(-c3ccc(Cl)cc3)cc(C(=O)N3N=C(c4ccc(N)cc4)CC3c3ccccc3)c2c1 (stereo not given)
inactive: [1] 62% | [2] 63.8% | [3] 54% | [4] 42.5% | [5] 25.5% | [6] 58.9% | [7] 34.7% | [8] 46.9% | [9] 31.8% | [10] 42.3%

C=C1C(=O)O[C@H]2[C@H]1CC/C(COC(=O)c1c[nH]c3ccccc13)=C\CC[C@@]1(C)O[C@@H]21
active: [1] -52.9% | [2] -78.3% | [4] -43.3% | [5] 2.46% | [6] -59.7% | [7] -66.7% | [8] -7.16% | [9] -92% | [10] -53.5%
inactive: [3] 16%

Cc1nc2sc(C(=O)Nc3cccc4ccccc34)c(N)c2cc1C(C)O (stereo not given)
active: [5] 9.5% | [7] -15.9% | [10] -5.28%
inactive: [1] 26.2% | [2] 70.7% | [3] 44.8% | [4] 39.8% | [6] 83.7% | [8] 22.7% | [9] 34.1%

Cn1cc(-c2ccc3c(c2)ncn3-c2ccc(CC(=O)Nc3cc(C(C)(C)C)on3)cc2)cn1
active: [3] 8.78% | [6] 5.11%
inactive: [1] 30.2% | [2] 22.2% | [4] 36.2% | [5] 28.5% | [7] 32.8% | [8] 19% | [9] 17.6% | [10] 38.2%

C=C(C)[C@@H]1CC[C@]2(C(=O)OCCOCCOCC[P+](c3ccccc3)(c3ccccc3)c3ccccc3)CC[C@]3(C)[C@H](CC[C@@H]4[C@@]5(C)CC[C@H](C)C(C)(C)[C@@H]5CC[C@]43C)[C@@H]12
active: [1] -80% | [2] -70.9% | [3] -98.1% | [4] -79.5% | [5] -78% | [6] -83.3% | [7] -80.6% | [8] -83.7% | [9] -83.3% | [10] -82.2%

O=C1C(=O)c2c(nc3ccc(C(F)(F)F)cn23)-c2ccccc21
active: [1] -30.8% | [2] -96.6% | [3] -94.8% | [4] -97.5% | [5] -64.8% | [6] -77.9% | [7] -72.4% | [8] -51.4% | [9] -80.8% | [10] -78.9%

C=C1C(=O)O[C@H]2[C@H]1CC/C(COC(=O)CCCCCCCC(=O)OC/C1=C/CC[C@@]3(C)O[C@H]3[C@H]3OC(=O)C(=C)[C@@H]3CC1)=C\CC[C@@]1(C)O[C@@H]21
inactive: [2] 47% | [3] 84.7% | [4] 79.2% | [5] 61.4% | [6] 17.9% | [8] 82.6%
active: [1] 2.7% | [7] -71.1% | [9] 4.86% | [10] -61.6%

CCc1c(C(=O)N[C@@H](C(=O)OCc2ccccc2)C(C)O)[nH]c2ccc(Cl)cc12 (stereo not given in full)
inactive: [1] 80.1% | [2] 21.7% | [3] 75% | [4] 65.8% | [5] 13.8% | [6] 74.5% | [7] 77.1% | [8] 69.6% | [9] 11.1% | [10] 48.7%

COc1ccc2cc(/C=C3\N=C(c4cc(OC)c(OC)c(OC)c4)OC3=O)c(OC)nc2c1
inactive: [1] 101% | [2] 107% | [3] 107% | [4] 88.9% | [5] 111% | [6] 97.7% | [7] 82.3% | [8] 96.7% | [9] 100% | [10] 117%

O=C(CCc1nnc2sc(OCc3ccccc3)nn12)c1nc2ccc([N+](=O)[O-])cc2[nH]1
inactive: [1] 84.6% | [2] 94.8% | [3] 93.3% | [4] 102% | [5] 105% | [6] 106% | [7] 79.2% | [8] 94.3% | [9] 108% | [10] 99.5%
